This excerpt belongs to a sample that is enriched for hits.
Pf Dd2 growth: blocks in vitro growth of P. falciparum Dd2 | Potency, µM (titrated, usually from 28.9 µM), inactives show at the highest dose activity, negative = inhibition, usual class: inhibitors | P. falciparum Dd2 growth, SYBR Green, 72 h | 120,000 tested, 4.3% active; active means well fitted inhibition curve with a large enough effect;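 further: plate controls were DMSO vehicle for no effect and reference drug for full effect; nearly all actives have a fitted effect of over 65% in size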
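Infected erythrocytes (Dd2, 0.3% parasitemia, 2.5% hematocrit final) are added to compound in RPMI-1640/Albumax II medium, grown 72 h at 37C in low oxygen, then lysed with saponin/Triton-X containing SYBR Green and read by fluorescence.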
* marks the source's active call; other numbers are inactive results; i = inactive; [ ] = dose if it differs, or a comment. Potency means the concentration at half of the fitted maximal effect.

SMILES | Pf Dd2 growth
COc1ccc(C2Cn3nnc(-c4noc(-c5cccc(N(C)C)c5)n4)c3CO2)cc1 (centres undefined) | i
Nc1nc2c(s1)C(c1ccc(F)cc1F)CC(=O)N2 (centres undefined) | -15.2%
O=C(O)C1CCc2sc(C(=O)N3CCOCC3)cc2C1 (centres undefined) | 11.9%
COCCOC1CCN(C(C(=O)O)c2cc(C)c(OC)c(C)c2)CC1 (centres undefined) | 3.5%
CCC(C)NC(=O)c1sc2nc(C)c(C(=O)Nc3ccc(C)cc3C)c(-c3ccc(Cl)cc3)c2c1N (centres undefined) | -5.4%
CCn1c2c(c(=O)n1-c1ccccc1)CCN(C(=O)c1scnc1C)C2 | 28.9%[44.1 µM]
Cc1ccc(CNC(=O)CN(c2ccc(C)cc2)S(=O)(=O)c2c(C)nn(C)c2C)cc1 | 29.1%
COc1ccc(C(=O)c2cn(CC(=O)Nc3cc(OC)cc(OC)c3)c3ccc(OC)cc3c2=O)cc1 | -1.6%
CCn1ccc(C(=O)NCC23CCCC=C2NC(=O)CC3)n1 (centres undefined) | -3.4%
O=C1NCCCCCCN(C(=O)CCc2nc3ccccc3s2)[C@H]2CCC[C@@H]12 | -22.7%
CCN1c2cc(C(=O)N3CCN(c4ccc(C)cc4)CC3)ccc2C(=O)N2CCCCC21 (centres undefined) | i
COc1ccccc1N1CCN(c2ncnc3c2cnn3-c2cc(Cl)ccc2C)CC1 | 8.91µM*
CCn1ccnc1CN1CCCC(C(=O)Nc2ccccc2-c2ccc(OC)cc2)C1 (centres undefined) | i
Cc1ccc(CSC2=Nc3ccccc3C3=NC(CCC(=O)NCc4cccs4)C(=O)N23)cc1 (centres undefined) | 43.7%
Cc1ccccc1NC(=O)c1ccc(F)c(S(=O)(=O)N2CCN(c3ccccc3F)CC2)c1 | 22.2%
CC1=C(C(N)=O)C(c2ccc(F)cc2)n2nc(-c3ccccc3Cl)nc2N1 (centres undefined) | 2.9%
Cn1c(CN2CCCCC2)nc2cc(NC(=O)c3ccc(Cl)cc3)ccc21 | -13.8%
CCc1ccc(NC(=O)NCC2CCOCC2)cc1 | 4.5%
COc1ccc(-c2nc3c(c(-c4ccccc4)n2)CN(C(C)=O)CC3)cc1 | i
CCC(NC(=O)c1cc(OC)ccc1OC1CCN(C(C)=O)CC1)c1ccc(F)cc1 (centres undefined) | -0.5%
Cn1ccnc1C(=O)N1CCCC1c1nc(CCOCC2CCCC2)no1 (centres undefined) | 6.6%
COc1cccc(CNC(=O)c2cc(-c3cccc(OC)c3)n[nH]2)c1 | 10.1%
Cc1cc(Cl)ccc1OCCN1CCN(C(=O)[C@H]2CCC[C@H](O)C2)CC1 | -20.1%
CCOC(=O)C1CCCN(C(=O)CC(c2cccc([N+](=O)[O-])c2)c2c[nH]c3c(CC)cccc23)C1 (centres undefined) | 12.6µM*
COc1ccc(C(=O)NC(c2ccc(Cl)cc2)c2cc(Cl)c3cccnc3c2O)cc1 (centres undefined) | 2.82µM*
SMILES | Pf Dd2 growth
Cc1cccc(NC(=O)N2CC(Oc3ccc(-c4nc(-c5ccccc5)no4)cc3)C2)c1 | 15.1%[5.79 µM]
Cc1ccc(C(=O)N2CCCC3(CC(Cc4ccccc4)=NO3)C2)cc1 (centres undefined) | -9.4%
CCCc1nnc(NC(=O)C2c3ccccc3C(=O)N(CCOC)C23CCCCC3)s1 (centres undefined) | 10µM*
COc1ccccc1CN1CCc2nc(C(=O)Nc3cccc(C(F)(F)F)c3)oc2CC1 | -7.4%
Nc1nc2c(s1)C(c1cccc(F)c1F)CC(=O)N2 (centres undefined) | i
COc1ccc(-c2nc(C(C)C)nc3c2CCN(C(=O)c2ccccc2Cl)CC3)cc1 | 10µM*
CCOc1ccccc1C(=O)NC1CCN(c2cc(-c3ccc(Cl)cc3)[nH]n2)C1 (centres undefined) | -10.7%
COc1ccccc1NS(=O)(=O)c1cc2c(cc1Cl)NC(=O)CO2 | 8.91µM*
CC(C)c1ccc(NC(=O)c2ccc(F)c(S(=O)(=O)N3CCCC3)c2)cc1 | -23.6%
CCOC(=O)c1c(NC(=O)/C=C/c2ccc(OC)c(OC)c2)sc(C(C)=O)c1C | 39.8%
COc1ccc(-c2noc([C@@H](C)NC(=O)C3CCCC3)c2C(=O)O)cc1 | i
COCc1ccc(CN[C@H]2C[C@@H](Cc3cc(CN4CCCCC4)on3)C2(C)C)o1 | 11.2µM*
COc1ccc(NC(=O)CCC2CCCN(C(=O)c3csc(C(C)=O)c3)C2)cc1Cl (centres undefined) | i
Cn1nccc1C(=O)N1CC(N(C2CCOCC2)S(C)(=O)=O)C1 | -5.0%
CN1C(=O)C(c2ccccc2)CC12CCN(C(=O)c1ccc(F)cc1F)CC2 (centres undefined) | -12.2%
CCOc1ccc(NC(=O)CCn2c(-c3ccc(F)cc3)cc(C(C)=O)c2C)cc1 | i
O=C1COCCN1C1CCN(S(=O)(=O)c2cccc(C(F)(F)F)c2)CC1 | 5.5%
Cc1ccc(NC(=O)N2C[C@@H](F)C[C@H]2C(=O)N2CCCCC2)c(C)c1 | 37.0%
CC(=O)N1CCC(N2CC(Oc3cccc(C(=O)N4CCOCC4)c3)C2)CC1 | -16.0%
COCCN1C(=O)[C@@H]2C[C@@H](CN2C(=O)c2ccccc2)Oc2ccccc21 | 13.6%[44.1 µM]
Clc1ccc(-c2cc3c(cn2)CN(Cc2ccncc2)CCN3)cc1 | i
CC(C)C(=O)N1CCC(N2C(=O)C3(CCCC3)C2c2ccccc2)CC1 (centres undefined) | -5.5%
CCCCSc1nc(-c2cccc(OC)c2)nc2c1Cc1c(CO)cnc(C)c1O2 | -13.5%
O=C(Nc1cccc(-c2cccc(Cl)c2)c1)C1CCN(Cc2cccc(O)c2)CC1 | 3.98µM*
CN1C(=O)Cc2ccccc2C1C(=O)NCc1ccc(F)cc1Cl (centres undefined) | -2.1%
SMILES | Pf Dd2 growth
O=C(c1ccc(Cn2ccnc2)o1)N1CCC2(CC1)NCCc1c2[nH]c2ccccc12 | 12.6µM*
CCn1ccc(C(=O)N2CCC3(CC2)CC(OCC2CC2)CCO3)n1 (centres undefined) | 24.1%
COc1ccc(C)cc1NC(=O)Cn1c(N(C)Cc2ccccc2)nc(C)cc1=O | -38.2%
CCO[C@H]1CN(C(=O)c2cc3ccc(OC)cc3n2C)C[C@@H]1O | 14.8%
C[C@]1(CO)[C@H]2Cc3sc(NC(=O)C4CCCCC4)nc3[C@@H](CC(=O)O)[C@]2(C)CC[C@H]1O | -20.6%
COCCOC(=O)C1=C(C)N=C2SC=C(CC(=O)Nc3cccc(OC)c3)N2C1c1ccccc1 (centres undefined) | -0.7%
CCn1c2ccccc2c2nnc(N3CCN(c4cccc(Cl)c4)CC3)nc21 | -4.2%
COc1ccc(-n2nc(C(=O)NCCc3ccc(OC)c(OC)c3)c3c4ccccc4n(C)c3c2=O)cc1 | 3.16µM*
O=C(NCc1ccc(F)cc1)c1nc(-c2cccc(C(F)(F)F)c2)c2cnccn12 | 2.51µM*
Cc1ccccc1CN1C(=O)c2ccccc2Sc2ccc(C(=O)OCc3ccco3)cc21 | 8.91µM*
CCCn1c(C)c(CC(=O)N(C)Cc2nnc(C)o2)c2c1CC(C)(C)CC2=O | -19.1%
CCN1CCC2(Cc3ccccc3CN(C(=O)Cc3ccc(O)cc3)C2)C1 (centres undefined) | -21.0%
O=C(Nc1cccc(C(F)(F)F)c1)c1nc2c(o1)CCN(Cc1ccccc1F)CC2 | i
CCCCN1C(=O)c2ccccc2C(C(=O)NC(C)C)C12CCCCC2 (centres undefined) | -22.7%
CCC(C)NC(=O)C1COC2(CCN(C(=O)CC(C)C)CC2)N1C(=O)c1cccc(OC)c1 (centres undefined) | 9.6%
C[C@]1(CO)C2CC[C@@H](O)[C@@H](CC(=O)N3CCCC3)[C@]2(C)CC[C@H]1OC(=O)Nc1ccccc1 (some centres undefined) | 8.91µM*
CN1[C@@H](CCC(=O)N2CCOCC2)CNC(=O)[C@@H]2[C@H]1CCN2Cc1cccs1 | 4.2%[44.1 µM]
COc1ccc(C(=O)N2CCCC(CN3CCOCC3)CC2)cc1 (centres undefined) | -12.1%
Cc1cc(CNC(=O)c2ccc(S(N)(=O)=O)cc2)c2[nH]c(C)c(C)c2c1 | -14.2%
O=C(Nc1ccc(F)c(F)c1)c1cc2n(n1)CC(c1ccc(Br)cc1)OC2 (centres undefined) | i
CCOCc1nc(C2CCCN2S(=O)(=O)c2cccs2)no1 (centres undefined) | -0.5%
COc1ccc(N2CCN(C(=O)c3ccc4c(c3)N(Cc3cc(C)ccc3C)C(=O)c3ccccc3S4=O)CC2)cc1 (centres undefined) | -16.5%

Screening data as filed in PubChem.
